Consider 33 compounds from PubChem BioAssay.

Assay [1] deals with Insulin-degrading enzyme (Homo sapiens) (UniProt P14735). As to the kind of experiment: human IDE inhibitors in live cells, confirmation, fluorescence polarization, HEK cells, FAbetaB substrate (AID 435028;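 active = mean inhibition across triplicate wells above the cutoff set by the earlier primary insulin-degrading enzyme screen, cut at about 16% in these data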;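 also: 0% = DMSO wells and 100% = 60 µM reference IDE inhibitor Ii1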). Conditions: FAbetaB cleavage, at 5.59 µM, hits give high values.
The nature of assay [2]: cytotoxicity in HEK cells, cytotoxicity control for IDE inhibitor project, cell-based, luminescence (AID 449730).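 Also: 0% = vehicle wells and 100% = reference cytotoxic drug.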 As to conditions: HEK293 cytotoxicity, ATP luminescence; at 5.59 µM; hits give high values.
The target in assay [3] is Oxytocin receptor (Homo sapiens) (UniProt P30559). As to the kind of experiment: human OXTR agonists, confirmation, fluorescence, CHO-OTR cells, triplicate (AID 434963;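 active = mean activation above about 20% derived from the earlier single-dose screen, limit read from the data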;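 also: peak over minimum fluorescence ratio per well during a 100 second FLIPR read; 0% = DMSO alone and 100% = oxytocin high control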). Conditions: Fluo-8 calcium fluorescence, agonist, at 3 µM, hits give high values.
The target of assay [4] is Vasopressin V1a receptor (Homo sapiens) (UniProt P37288). The assay can be described thus: V1a receptor agonists, calcium signal, counter-screen for OXTR agonist project, triplicate, fluorescence, CHO-V1R cells (AID 434991;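 active = mean activation over triplicate exceeds the hit threshold set in the earlier primary screen, cut at about 20% in these data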;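 also: peak over basal fluorescence ratio within a 100 second read; 0% = DMSO alone and 100% = 3 nM vasopressin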). Conditions: Fluo-8 calcium fluorescence, at 3 µM, hits give high values. Background: A counterscreen serves to expose hits that act by an unwanted route or on another target.

Assay [5] deals with Photoreceptor-specific nuclear receptor (Homo sapiens) (UniProt Q9Y5X4). The assay can be described thus: NR2E3 agonist confirmation in cells, cell-based, luminescence, CHO-S two-hybrid (AID 624378;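 active = average inhibition above a cutoff equal to the mean inhibition of all tested compounds plus one SD, cut at about 70% in these data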;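 also: 0% = DMSO in NR2E3 cells and 100% = DMSO in cells lacking NR2E3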). As to conditions: CHO-S mammalian two-hybrid NR2E3-NCOR, luciferase luminescence; at 3.98 µM; hits give high values.
Assay [6] in a line: GAL4-VP16 reporter modulators, confirmation, counter-screen for NR2E3 agonist project, cell-based, luminescence, CHO-S, high throughput (AID 624379;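 active = mean inhibition above a cutoff equal to the average over all tested compounds plus one standard deviation, cut at about 70% in these data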;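 also: luciferase from a UAS reporter driven by GAL4-VP16 transactivation; 0% = DMSO with VP16-transfected cells and 100% = DMSO with cells lacking VP16; higher means less reporter light so more repression of VP16 activity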). Conditions: CHO-S GAL4-VP16 luciferase reporter, at 3.98 µM, hits give high values.
For assay [7], the target named is Nuclear receptor coactivator 1 (Homo sapiens) (UniProt Q15788). As to the kind of experiment: SRC1 coactivator transcriptional activity inhibitors, confirmation, cell-based, luminescence, quadruplicate (AID 588820;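 active = mean inhibition above 46.68%, the untreated control wells mean plus 3 SD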;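 also: 0% = DMSO wells and 100% = gossypol 36 µM treated wells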). Conditions: HEK293 GAL4-SRC1 luciferase reporter, at 3.6 µM, hits give high values. For orientation: In a reporter assay the amount or activity of a reporter protein is the signal.

Assay [8] in a line: VP16 transactivation inhibitors, counter-screen for SRC1 inhibitor project, cell-based, luminescence, high throughput (AID 588824; in the data active = inhibition above about 25%). As to conditions: cell-based VP16 transactivation luciferase luminescence; at 3.6 µM; hits give high values.
Assay [9] can be described thus: growth loss of phage-infected RecBCD+ E. coli, confirmation, RecBCD inhibitor project, absorbance, E. coli V66, T4 gene 2 phage (AID 651982;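 active = mean inhibition over triplicates exceeding the hit threshold derived in the original primary screen, cut at about 11% in these data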). As to conditions: E. coli V66 + T4 2- phage, growth OD; at 11.9 µM; hits give high values.
Assay [10] in a line: E. coli viability inhibition, counter-screen for RecBCD inhibitor project, absorbance, high throughput (AID 651983; in the data active = inhibition above about 20%;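 also: E. coli strain V66 grown with compound alone and no phage infection; 0% = bacteria with DMSO vehicle only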). Conditions: absorbance (OD) growth, at 11.9 µM, hits give high values.
Assay [11] in a line: growth loss of phage-infected AddAB-carrying E. coli, confirmation, counter-screen for RecBCD inhibitor project, absorbance, E. coli V3065, T4 phage (AID 651984;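 active = mean inhibition above the solvent-only control wells' mean plus 3 SD, cut at about 22% in these data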;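 also: higher means less bacterial growth from phage killing when AddAB is blocked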). As to conditions: E. coli expressing H. pylori AddAB + T4 phage, OD growth; at 11.9 µM; hits give high values; gene 2 mutant T4, recBCD-deleted host.
The test system of assay [12] is transactivating tegument protein VP16 (Human herpesvirus 1). As to the kind of experiment: VP16 transactivation reporter inhibitors, counter-screen for SRC2 inhibitor project, cell-based, luminescence, single concentration (AID 652007; in the data active = inhibition above about 36%). Conditions: cell-based VP16 transactivation luciferase reporter, at 8.9 µM, hits give high values.
The target in assay [13] is Nuclear receptor coactivator 2 (Homo sapiens) (UniProt Q15596). As to the kind of experiment: SRC2 coactivator transcriptional activity inhibitors, confirmation, cell-based, luminescence, HEK293, triplicate (AID 652008;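 active = mean inhibition above 46.5%, the solvent-only control mean plus 3 SD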;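 also: 0% = DMSO-treated cells and 100% = Gossypol at 36 µM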). Conditions: HEK293 GAL4-SRC2 luciferase reporter, at 8.9 µM, hits give high values.
Assay [14] has as its target (Lyso)-N-acylphosphatidylethanolamine lipase (Mus musculus) (UniProt Q8VD66). The assay can be described thus: ABHD4 inhibitors, retest, confirmation, biochemical, fluorescence polarization, mouse (AID 720658;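 active = mean inhibition across replicates above the hit cutoff set in the primary screen, cut at about 30% in these data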;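 also: 0% = wild-type ABHD4 with DMSO and 100% = catalytically dead S159A mutant with DMSO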). Conditions: purified mABHD4, FP-Rh probe fluorescence polarization; at 8.92 µM; hits give high values. For orientation: Fluorescence polarisation rises when a labelled molecule tumbles more slowly, as on binding a larger partner.

In assay [15] the target is Platelet-activating factor acetylhydrolase (Homo sapiens) (UniProt Q13093). The assay can be described thus: pPAFAH (PLA2G7) enzyme inhibitors, confirmation, biochemical, fluorescence polarization, human (AID 463230;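 active = mean inhibition of the triplicate above the hit cutoff set for the earlier primary screen, cut at about 25% in these data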;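 also: 0% = enzyme with DMSO and 100% = wells lacking pPAFAH enzyme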). As to conditions: recombinant pPAFAH, FP-Rh probe fluorescence polarization; at 3.39 µM; hits give high values.

SMILES strings stand for the structures. Unmarked numbers belong to inactive results. This is one part of the list. Activity calls are given as the source filed them. Rule as the data show it, unless noted: active = inhibition above about 22%; inactive = the rest.

Sequence of Oxytocin receptor (Homo sapiens) (P30559 whole entry, looked up): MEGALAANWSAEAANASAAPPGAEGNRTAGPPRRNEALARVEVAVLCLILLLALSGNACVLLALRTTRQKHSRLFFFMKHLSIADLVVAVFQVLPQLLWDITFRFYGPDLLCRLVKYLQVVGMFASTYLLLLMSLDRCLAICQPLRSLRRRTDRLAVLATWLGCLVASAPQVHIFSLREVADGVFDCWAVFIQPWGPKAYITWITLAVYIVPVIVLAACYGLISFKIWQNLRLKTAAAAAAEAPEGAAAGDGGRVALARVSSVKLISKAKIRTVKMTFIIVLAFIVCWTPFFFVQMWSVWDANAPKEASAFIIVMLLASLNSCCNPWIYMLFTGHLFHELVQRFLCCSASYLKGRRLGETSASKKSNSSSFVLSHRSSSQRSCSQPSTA
Sequence of Vasopressin V1a receptor (Homo sapiens) (P37288 whole entry, looked up): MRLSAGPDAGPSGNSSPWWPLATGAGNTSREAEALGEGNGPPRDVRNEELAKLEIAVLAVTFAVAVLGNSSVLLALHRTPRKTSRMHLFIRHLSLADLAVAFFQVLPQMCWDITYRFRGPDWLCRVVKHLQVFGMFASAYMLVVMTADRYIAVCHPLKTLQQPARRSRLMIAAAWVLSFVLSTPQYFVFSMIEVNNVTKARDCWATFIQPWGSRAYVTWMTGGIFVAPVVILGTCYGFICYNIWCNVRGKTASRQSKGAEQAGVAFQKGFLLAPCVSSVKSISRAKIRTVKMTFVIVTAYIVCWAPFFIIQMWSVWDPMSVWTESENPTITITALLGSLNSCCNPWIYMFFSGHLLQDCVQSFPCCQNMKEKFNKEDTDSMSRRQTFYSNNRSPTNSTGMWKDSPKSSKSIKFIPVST
Sequence of Insulin-degrading enzyme (Homo sapiens) (P14735 whole entry, looked up): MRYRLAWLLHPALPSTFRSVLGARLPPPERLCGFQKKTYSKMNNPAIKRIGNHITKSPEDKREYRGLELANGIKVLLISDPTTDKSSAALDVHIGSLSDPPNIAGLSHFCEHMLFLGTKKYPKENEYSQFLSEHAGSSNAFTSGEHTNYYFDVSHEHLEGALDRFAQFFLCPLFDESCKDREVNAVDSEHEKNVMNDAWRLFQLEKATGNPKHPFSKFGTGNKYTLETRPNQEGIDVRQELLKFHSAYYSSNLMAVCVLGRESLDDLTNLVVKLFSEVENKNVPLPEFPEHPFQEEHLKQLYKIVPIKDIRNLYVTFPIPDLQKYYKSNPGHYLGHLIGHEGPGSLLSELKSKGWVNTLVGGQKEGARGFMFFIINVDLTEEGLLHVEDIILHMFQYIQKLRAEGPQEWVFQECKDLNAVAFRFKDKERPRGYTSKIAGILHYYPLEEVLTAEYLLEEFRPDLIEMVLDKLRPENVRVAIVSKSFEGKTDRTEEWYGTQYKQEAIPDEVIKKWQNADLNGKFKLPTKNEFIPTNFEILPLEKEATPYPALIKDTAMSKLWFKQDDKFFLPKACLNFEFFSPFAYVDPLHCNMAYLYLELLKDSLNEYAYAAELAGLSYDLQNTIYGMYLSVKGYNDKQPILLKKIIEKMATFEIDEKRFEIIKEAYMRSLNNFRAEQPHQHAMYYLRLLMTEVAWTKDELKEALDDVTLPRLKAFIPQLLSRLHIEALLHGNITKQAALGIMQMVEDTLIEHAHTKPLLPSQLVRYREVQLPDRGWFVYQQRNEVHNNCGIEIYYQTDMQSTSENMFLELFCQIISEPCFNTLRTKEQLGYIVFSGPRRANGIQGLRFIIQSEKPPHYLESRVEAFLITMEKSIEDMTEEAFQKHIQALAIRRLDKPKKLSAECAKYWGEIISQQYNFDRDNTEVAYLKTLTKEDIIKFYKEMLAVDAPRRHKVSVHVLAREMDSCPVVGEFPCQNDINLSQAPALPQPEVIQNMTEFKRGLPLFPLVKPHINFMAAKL
Sequence of (Lyso)-N-acylphosphatidylethanolamine lipase (Mus musculus) (Q8VD66 whole entry, looked up): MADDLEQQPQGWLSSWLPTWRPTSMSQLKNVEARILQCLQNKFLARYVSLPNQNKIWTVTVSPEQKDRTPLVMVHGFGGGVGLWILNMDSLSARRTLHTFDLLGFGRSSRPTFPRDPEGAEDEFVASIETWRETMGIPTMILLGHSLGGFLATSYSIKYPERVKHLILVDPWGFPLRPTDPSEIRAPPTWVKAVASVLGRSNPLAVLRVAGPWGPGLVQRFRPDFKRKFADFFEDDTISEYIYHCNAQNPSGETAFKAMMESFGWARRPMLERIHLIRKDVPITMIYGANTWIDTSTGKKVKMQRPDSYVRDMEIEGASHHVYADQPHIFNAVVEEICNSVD
Sequence of Photoreceptor-specific nuclear receptor (Homo sapiens) (Q9Y5X4 whole entry, looked up, the tested form may be a part): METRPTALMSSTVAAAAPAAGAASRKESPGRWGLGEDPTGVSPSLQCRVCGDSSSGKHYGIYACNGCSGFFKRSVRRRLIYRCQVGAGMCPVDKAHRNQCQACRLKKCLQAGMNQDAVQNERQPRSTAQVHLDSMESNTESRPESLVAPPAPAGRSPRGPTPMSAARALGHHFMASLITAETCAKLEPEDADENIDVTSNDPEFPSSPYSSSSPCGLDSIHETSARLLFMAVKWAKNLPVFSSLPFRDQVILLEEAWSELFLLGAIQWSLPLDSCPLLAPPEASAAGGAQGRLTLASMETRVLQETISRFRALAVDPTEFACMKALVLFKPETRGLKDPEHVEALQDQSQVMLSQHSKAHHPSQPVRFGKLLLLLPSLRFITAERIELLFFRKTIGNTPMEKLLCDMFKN
Sequence of Nuclear receptor coactivator 2 (Homo sapiens) (Q15596 whole entry, looked up, the tested form may be a part): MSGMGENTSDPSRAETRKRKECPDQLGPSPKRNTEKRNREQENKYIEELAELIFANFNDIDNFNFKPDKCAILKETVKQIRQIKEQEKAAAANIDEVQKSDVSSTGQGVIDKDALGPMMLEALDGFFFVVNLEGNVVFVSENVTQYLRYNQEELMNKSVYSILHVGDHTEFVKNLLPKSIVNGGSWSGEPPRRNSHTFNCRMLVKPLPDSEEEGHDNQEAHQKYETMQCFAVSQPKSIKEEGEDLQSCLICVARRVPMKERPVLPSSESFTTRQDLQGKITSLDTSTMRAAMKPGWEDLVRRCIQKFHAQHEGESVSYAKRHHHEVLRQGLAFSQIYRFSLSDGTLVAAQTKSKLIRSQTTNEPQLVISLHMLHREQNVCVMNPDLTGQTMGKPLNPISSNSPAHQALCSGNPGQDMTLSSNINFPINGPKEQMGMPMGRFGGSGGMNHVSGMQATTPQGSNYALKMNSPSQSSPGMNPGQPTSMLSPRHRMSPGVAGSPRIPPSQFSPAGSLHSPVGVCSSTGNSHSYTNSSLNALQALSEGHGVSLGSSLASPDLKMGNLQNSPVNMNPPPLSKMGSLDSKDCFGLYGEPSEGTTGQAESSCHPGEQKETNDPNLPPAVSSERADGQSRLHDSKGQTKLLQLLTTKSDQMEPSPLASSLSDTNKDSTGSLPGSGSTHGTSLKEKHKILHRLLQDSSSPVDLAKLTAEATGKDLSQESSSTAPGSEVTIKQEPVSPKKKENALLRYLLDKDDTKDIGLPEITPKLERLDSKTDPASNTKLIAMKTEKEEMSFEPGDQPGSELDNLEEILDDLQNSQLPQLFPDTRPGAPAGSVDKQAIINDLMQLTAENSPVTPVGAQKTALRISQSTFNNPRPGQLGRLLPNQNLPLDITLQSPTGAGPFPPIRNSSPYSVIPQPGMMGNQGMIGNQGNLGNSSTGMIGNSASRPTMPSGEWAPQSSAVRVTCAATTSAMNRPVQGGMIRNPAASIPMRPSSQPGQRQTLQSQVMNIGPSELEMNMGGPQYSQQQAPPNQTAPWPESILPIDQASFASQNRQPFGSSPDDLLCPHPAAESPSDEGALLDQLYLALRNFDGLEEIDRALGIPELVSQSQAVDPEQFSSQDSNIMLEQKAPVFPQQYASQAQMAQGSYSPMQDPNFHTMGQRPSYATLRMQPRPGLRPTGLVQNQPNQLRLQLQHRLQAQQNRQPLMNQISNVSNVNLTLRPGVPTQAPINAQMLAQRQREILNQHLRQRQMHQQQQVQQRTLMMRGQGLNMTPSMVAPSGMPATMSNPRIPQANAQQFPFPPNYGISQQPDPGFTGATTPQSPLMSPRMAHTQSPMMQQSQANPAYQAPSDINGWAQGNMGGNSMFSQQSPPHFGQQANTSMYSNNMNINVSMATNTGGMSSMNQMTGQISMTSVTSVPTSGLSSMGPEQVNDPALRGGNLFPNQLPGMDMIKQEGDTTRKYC
Sequence of Platelet-activating factor acetylhydrolase (Homo sapiens) (Q13093 whole entry, looked up): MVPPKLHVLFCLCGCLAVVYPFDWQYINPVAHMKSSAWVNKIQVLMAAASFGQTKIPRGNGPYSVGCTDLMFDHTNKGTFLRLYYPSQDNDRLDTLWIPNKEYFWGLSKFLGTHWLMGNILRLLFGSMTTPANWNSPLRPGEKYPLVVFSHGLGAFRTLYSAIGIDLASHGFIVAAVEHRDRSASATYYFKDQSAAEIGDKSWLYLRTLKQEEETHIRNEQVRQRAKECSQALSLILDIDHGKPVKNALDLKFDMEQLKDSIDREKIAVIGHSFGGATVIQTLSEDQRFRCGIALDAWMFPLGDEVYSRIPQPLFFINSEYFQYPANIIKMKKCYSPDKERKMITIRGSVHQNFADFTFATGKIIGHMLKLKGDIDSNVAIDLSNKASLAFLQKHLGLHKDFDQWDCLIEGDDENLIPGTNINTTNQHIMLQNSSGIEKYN

As a reminder, the inhibition is the relative decrease from the control value, in per cent. As to `O=C(CCc1ccc(S(=O)(=O)N2CCOCC2)cc1)Nc1ccc2ccccc2c1`, the inhibition in assay [1] is 8.6%; in assay [2], 13.4%.

As for `CN(C)S(=O)(=O)c1ccc(Oc2ccc(S(=O)(=O)N(C)C)cc2)cc1`, the activation was 11.7% in assay [3] and 11.1% in assay [4]. In addition, the inhibition in assay [5] is 71.8% (active); in assay [6] it was 31.9%.

Turning to `Cc1c(C(=O)Nc2cccc(-c3nnc4n3CCCCC4)c2)oc2ccccc12`, the inhibition in assay [1] is 5.89%; in assay [2], 21.4%.

With `Cc1cc(S(=O)(=O)c2cc3ccc(O)c(C)c3oc2=O)ccc1F`, the activation is 16% in [3] and 13.1% in [4]. Further, the inhibition in [7] was -24%; in assay [8], -0.08%.

On to `CS(=O)(=O)N(Cc1ccccc1)c1ccc(C(=O)NN=C2CCCCCC2)cc1`, for which the inhibition is 3.28% in assay [1] and 6.18% in assay [2].

On to `CC(C(=O)c1ccc(-c2ccccc2)cc1)[n+]1cccc(Br)c1` (configuration not stated), for which the inhibition in assay [1] was 16.4% (active); in assay [2], 14.3%.

Regarding `CCN1CCCC1CNc1ncnc2c1[nH]c1ccc(F)cc12` (configuration not stated), the results for the inhibition in assay [1] and in assay [2] were 3.64% and 8.81%, respectively.

Take `CCCCc1cc(=O)oc2c(C)c(OCC(=O)N3CCC(C(N)=O)CC3)ccc12`: the inhibition in assay [1] is 8.74%; in assay [2], 11.7%.

Consider `NC(=O)c1c(Nc2nc3c(F)cccc3s2)sc2c1CCCC2`, for which the inhibition in assay [1] is 12.7%; in [2], 5.16%.

On to `C=CCC1=C/C(=C\c2c(N)n3nc(CC(=O)N4CCOCC4)sc3nc2=O)C=C(OC)C1=O`, for which the inhibition was 25.9% (active) in assay [1] and 12.5% in assay [2].

Consider `CCOC(=O)CC1C(=O)NCCN1c1nc2c(C)cccn2c(=O)c1/C=C1\SC(=S)N(C(C)CC)C1=O` (configuration not stated), for which the inhibition is 27.1% (active) in assay [1] and 41.5% (active) in assay [2].

On to `Cn1c2ccccc2c2cc(/C=C(\NC(=O)c3ccccc3)C(=O)NCC(=O)O)ccc21`, for which the inhibition in assay [1] was 17.3% (active); in assay [2] it was 5.76%.

`Cc1nn(C)cc1C(=O)c1ccccc1`: the figures for the inhibition in assay [1] and in [2] were 3.52% and 5.03%, respectively.

Consider `Cc1c(-c2cccc(Cl)c2)nc2ccccc2c1C(=O)OCC(=O)N(C)C1CCS(=O)(=O)C1` (configuration not stated), for which the inhibition was 16.9% (active) in assay [1] and 14.1% in assay [2].

For the compound `Cc1ccc2c(c1)c1ncnc(N3CCc4ccccc4C3)c1n2C`, the inhibition is 14% in assay [1] and 7.19% in assay [2].

As for `Cc1cccc(N2CCN(C(=O)c3cccc(N4C(=O)C5C6C=CC(C6)C5C4=O)c3)CC2)c1C` (configuration not stated), the inhibition in assay [1] is 31.1% (active); in [2], 17.6%.

Regarding `CC(=O)c1cc(NC(=O)c2ccccc2)c(=O)oc1/C=C/N(C)C`, the inhibition is 31% (active) in [1] and 5.05% in [2].

On to `Oc1ccc(-c2onc3ccc(Cl)cc23)cc1`, for which the figures for the inhibition in assay [1] and in assay [2] were 101% (active) and 12.7%, respectively.

Take `COc1cc(/C=C(\C#N)c2nc3ccccc3[nH]2)ccc1O`: the inhibition in [1] is 134% (active); in assay [2], 21.9%.

Consider `CCOc1ccc(Cn2nnc(C(=O)Nc3ccc(OC)cc3OC)c2N)cc1`, for which the activation was 16.4% in assay [3] and 14.5% in assay [4]. In addition, the inhibition in assay [9] is -0.29%; in [10] it was -0.35%; in assay [11], -1.47%.

On to `CCCc1nc(SCC(=O)Nc2ccc(S(=O)(=O)N(C)C)cc2)c2ccccc2n1`, for which the values for the inhibition in assay [1] and in [2] were 6.74% and 21.9%, respectively.

Regarding `CCc1ccc(-c2nn(-c3ccccc3)cc2CSC(=N)N)cc1`, the activation in assay [3] was 11%; in assay [4], 7.29%. The results for the inhibition in assay [12], in [13] and in assay [14] were -13.8%, -7.64% and 43.6% (active), respectively.

Regarding `CCN1/C(=C/c2ccc3ccc(C)cc3[n+]2CC)Sc2ccccc21`, the values for the inhibition in assay [1] and in [2] were 55.5% (active) and 107% (active), respectively.

For the compound `CCCC(=O)Nc1c(O)c2ccccc2[nH]c1=O`, the figures for the inhibition in assay [1] and in assay [2] were 2.78% and 9.27%, respectively.

Consider `CCN(CC)c1ccc2cc(C(N)=O)/c(=N\NC(=O)c3ccncc3)oc2c1`, for which the values for the inhibition in assay [1] and in assay [2] were 85.5% (active) and 28.8% (active), respectively.

As for `Cc1cc(Cl)ccc1OCCCC(=O)NCc1ccncc1`, the inhibition is 7.81% in [1] and 14.7% in assay [2].

For the compound `CC1(C)Cc2cccc(OCC(=O)N3CCN(c4ccc([N+](=O)[O-])cc4)CC3)c2O1`, the inhibition in assay [1] was 4.72%; in assay [2], 19.7%.

For the compound `COc1cc(/C=C2/SC(=S)N(Cc3ccccc3)C2=O)cc(OC)c1O`, the activation was 29.3% (active) in assay [3] and 38.2% (active) in [4]. Also, the inhibition is 142% (active) in assay [1] and 19.6% in assay [2].

Consider `O=C(N/N=C/c1ccc(OC(=O)c2ccccc2Cl)cc1)c1ccc(O)cc1`, for which the values for the inhibition in assay [1] and in assay [2] were 4.51% and 6.4%, respectively.

As to `CCC(=C/c1sc2ccc3ccccc3c2[n+]1C)/C=C1\Sc2ccc3ccccc3c2N1C`, the inhibition in [1] is 13.4%; in assay [2] it was 110% (active).

`O=C(C1=C[C@H](c2coc3ccccc3c2=O)C[C@H](OCc2ccc(CO)cc2)O1)N1CCN(Cc2ccccc2)CC1`: the results for the inhibition in assay [1] and in [2] were 2.63% and 17.5%, respectively.

Turning to `O=C(Nc1ccc(Sc2ccc(Br)cc2)cc1)c1ccco1`, the inhibition in assay [1] is 14.3%; in assay [2], 20.9%.

As to `COc1cc(C2CC(=O)N3CN(Cc4ccccc4)CSC3=C2C#N)ccc1OCc1ccccc1` (configuration not stated), the inhibition in assay [15] was 14.2%.
